# Test results reported in PubChem BioAssay AID504451 (NMMLSC, 2011).
# About 80 (4%) of roughly 2,000 compounds were called active.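 Rule for the calls: active = aptamer displacement above 40%, near three times the noise of non-fluorescent compounds, on plates passing quality checks; inactive = the rest.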 The entries come from a sample that favours actives as a whole.
# Target: Beta-adrenergic receptor kinase 1 (Homo sapiens) (UniProt P25098)
# Assay: RNA aptamer-GRK2 binding blockers – biochemical, cherry pick 1, bead flow cytometry, confirmation (AID 504451);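 note: negative values mostly reflect intrinsic compound fluorescence rather than true enhancement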
# Details: bead-bound GRK2, FAM-aptamer displacement, at 10 µM, stronger effect = higher value
# Sequence of Beta-adrenergic receptor kinase 1 (Homo sapiens) (P25098 whole entry, looked up): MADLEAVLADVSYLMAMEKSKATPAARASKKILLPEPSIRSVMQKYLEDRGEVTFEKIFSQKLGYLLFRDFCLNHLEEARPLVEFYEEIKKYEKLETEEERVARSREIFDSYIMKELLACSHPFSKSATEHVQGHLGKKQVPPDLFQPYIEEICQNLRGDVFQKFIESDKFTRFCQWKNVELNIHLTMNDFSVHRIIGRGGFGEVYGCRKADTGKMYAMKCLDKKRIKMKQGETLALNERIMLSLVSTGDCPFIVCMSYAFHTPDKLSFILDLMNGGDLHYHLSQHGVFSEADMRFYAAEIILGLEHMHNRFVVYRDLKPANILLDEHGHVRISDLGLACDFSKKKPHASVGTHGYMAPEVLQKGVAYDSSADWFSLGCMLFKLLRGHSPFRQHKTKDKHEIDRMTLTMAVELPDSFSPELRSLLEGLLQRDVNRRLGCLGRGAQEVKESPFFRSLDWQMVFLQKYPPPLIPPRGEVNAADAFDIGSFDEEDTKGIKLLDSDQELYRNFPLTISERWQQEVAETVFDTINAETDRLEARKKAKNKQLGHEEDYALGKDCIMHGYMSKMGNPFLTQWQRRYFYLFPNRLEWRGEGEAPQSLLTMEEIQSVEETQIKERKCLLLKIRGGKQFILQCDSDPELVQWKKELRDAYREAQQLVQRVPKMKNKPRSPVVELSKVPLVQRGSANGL
row,Structure (SMILES),aptamer displacement
1,Cc1c(C(=O)O)cccc1-n1c(C)cc(/C=C2\C(=O)NC(=O)N(c3ccc4c(c3)OCO4)C2=O)c1C,37.1% (inactive)
2,COc1ccc(N2C(=O)/C(=C/c3ccco3)C(=O)NC2=S)cc1,86.6% (active)
3,O=C1NC(=O)N(Cc2ccco2)C(=O)/C1=C\c1cccn1CCOc1ccccc1,0.73% (inactive)
